Source: PubChem BioAssay
HT1080-NT tox: qHTS for induction of synthetic lethality in tumor cells producing 2HG: qHTS for the HT-1080-NT fibrosarcoma cell line. AID 686970, 2013. HT-1080-NT fibrosarcoma viability, CellTiter-Glo ATP luminescence, 48 h. 360,000 compounds, 1.6% hits. Potency, µM (series often up to 46.1 µM), usual class: cytotoxic;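 further: NT is the 2HG producing partner of a matched IDH1 knockdown line; nearly all actives have a fitted effect of over 55% in size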
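Read-out is CellTiter-Glo luminescence after 10 minutes at room temperature, following 48 hours' compound treatment of HT-1080-NT cells (750 cells/well, RPMI, 5% FBS, 37 degrees C).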
ATXN2 expr inh: Primary qHTS for Inhibitors of ATXN expression; 360,000 compounds, 0.72% hits; AID 1745845, 2022; HEK-293 ATXN2-luciferase reporter, luminescence, 24 h; Potency, µM (series often up to 57 µM), hits mostly inhibitors; further: nearly all actives have a fitted effect of over 55% in size
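qHTS (up to 57 uM final) was run with 24 h compound exposure of reporter cells at 37 °C. Each well was multiplexed: SteadyGlo luminescence measured ATXN2-luciferase expression after a fluorogenic Gly-Phe-AFC viability readout (25 uM final).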
KB-3-1 tox: qHTS assay for MDR1-selective chemotherapeutics: Primary screen using the parental adenocarcinoma cell KB-3-1 | KB-3-1 viability, CellTiter-Glo ATP luminescence, 72 h | Potency, µM (titrated, usually from 46.1 µM), hits mostly cytotoxic | 400,000 compounds, 1.4% hits | AID 1347075, 2019; further: nearly all actives have a fitted effect of over 60% in size
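Viability of parental KB-3-1 cells, measured by CellTiter-Glo luminescence, followed a 72 h incubation at 37 °C with pinned compounds in phenol-red-free DMEM containing 10% FBS.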
S2 tox: Viability Counterscreen for Primary qHTS for Inhibitors of ATXN expression | S2 cells (HEK-293 line with an ATXN2-luciferase reporter) viability, CellTiter-Fluor protease fluorescence, 24 h | Potency, µM (series often up to 56.7 µM), actives largely listed as cytotoxic | 400,000 compounds, 0.49% hits; further: nearly all actives have a fitted effect of over 40% in size
KB-V1 MDR tox: qHTS assay for MDR1-selective chemotherapeutics: Primary screen using the drug-selected MDR subline cells KB-V1. 400,000 compounds, 3.4% hits. AID 1347076, 2019. Potency, µM (doses to about 46.1 µM), actives largely listed as cytotoxic. KB-V1 MDR cells viability, CellTiter-Glo, 72 h; further: nearly all actives have a fitted effect of over 60% in size
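Drug-selected KB-V1 cells, grown in DMEM lacking phenol red with 10% FBS, receive compound titrations; after three days at 37 degrees C, surviving cell ATP is quantified by CellTiter-Glo luminescence and responses normalized and curve-fitted.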
HT1080 IDH1KD tx: qHTS for induction of synthetic lethality in tumor cells producing 2HG: qHTS for the HT-1080-IDH1KD cell line | HT-1080 IDH1 knockdown viability, ATP luminescence, 48 h | 360,000 compounds, 2% hits | Potency, µM (top dose mostly 46.1 µM), hits mostly cytotoxic
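IDH1KD HT-1080 cells, 750/well, RPMI + 5% FBS; compound pinned after 2 h settling; 48 h, 37 °C; CellTiter-Glo luminescence; % activity normalised to DMSO and no-cell wells; curves fitted, classed by r2 and efficacy.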
A number is an active result; i = inactive; ? = inconclusive; nt = no result given; + = active, no number; [ ] = remark or other dose. The list is not random: actives were taken first. Their share in the collection is about 6.2%. The call rests on the fitted dose curve; in most records, active means well fitted curve in the direction sought with a large enough effect; inconclusive means small, poorly fitted or top-dose-only effect, or another doubt; inactive means no such curve, though single readings can be large; an effect the other way counts as inactive or inconclusive.

SMILES	HT1080-NT tox	ATXN2 expr inh	KB-3-1 tox	S2 tox	KB-V1 MDR tox	HT1080 IDH1KD tx
O=C(Cc1ccccc1)NNC(=O)Nc1ccc(Cl)c(Cl)c1	i	i	i	i	i	15µM
CCc1ccc(-n2c(=O)c3c4c(sc3n(Cc3ccc(F)cc3)c2=O)CCCC4)cc1	nt	i	i	i	i	nt
O=C(Nc1ccc(C(F)(F)F)cc1)c1cccnc1N1CCOCC1	i	i	i	i	16µM	?
O=C(CC[C@H]1O[C@@H](n2ccc(=O)[nH]c2=O)[C@H](O)[C@@H]1O)NCCN1CCOCC1	i	i	i	i	i	i
CC(OC(=O)c1cccc(O)c1)C(=O)N(C)Cc1ccccc1 (stereo not drawn)	i	i	i	i	?	i
CCn1cc(C(=O)N2CCN(c3ccccn3)CC2)c2cc(OC)c(OC)cc2c1=O	i	i	i	i	16µM	i
COc1cc(C(=O)Nc2ccc3c(c2)Cc2ccccc2-3)cc(OC)c1OC	i	nt	i	?	i	i
CCc1cc2c(=O)c(-c3nc4ccccc4[nH]3)coc2cc1OC(=O)N1CCOCC1	i	i	?	i	3.3µM	i
CCc1cc2c(=O)n(Cc3ccco3)c(SCC(=O)NCC3CCCO3)nc2s1 (stereo not drawn)	i	i	?	i	2.59µM	i
CCCc1noc(-c2ccc(NCc3ccccc3OC)c([N+](=O)[O-])c2)n1	nt	i	i	i	i	nt
CCOc1cc(C#N)c(NC(=O)c2cccc(S(=O)(=O)N3CCOCC3)c2)cc1OCC	nt	i	i	i	i	nt
O=C(/C=C/c1ccccc1)NC(=S)NNC(=O)c1cccnc1	i	i	i	i	i	i
COc1cc(/C=C/c2cc[n+](C)cc2)ccc1OCC(=O)Nc1ccc(Cl)c(Cl)c1	?	i	?	i	i	23µM
CCCCc1nc2ccccc2c(=O)n1NC(=O)c1c(O)c2c(n(CC(C)C)c1=O)CCCC2	i	i	4.61µM	i	2.59µM	i
CC(=O)C1=CCC(c2ccccc2F)N(S(=O)(=O)c2ccc(C)cc2)C1 (stereo not drawn)	?	i	i	?	i	?
Cc1ccc(-c2csc3nnc(SCC(=O)N4CCN(Cc5ccccc5)CC4)n23)cc1	i	i	i	i	6.5µM	i
CCC(=O)c1ccccc1OCCSc1nc(C)cc(=O)[nH]1	i	i	i	i	15µM	i
COc1ccc2c(c1)CC(C(=O)NCCCN1CCN(c3ccc(F)cc3)CC1)CO2 (stereo not drawn)	nt	i	i	i	i	nt
CCOc1ccc(-c2nnc(SCC(=O)NC3CCCC3)nc2-c2ccc(OCC)c(OC)c2)cc1OC	nt	nt	i	nt	i	nt
Cc1ccc(C)c(S(=O)(=O)C(C#N)c2nc3ccccc3nc2N2CCOCC2)c1 (stereo not drawn)	i	i	?	i	12µM	i
O=c1[nH]c(CCl)nc2cc(-c3ccc(F)cc3)sc12	15µM	?	?	i	?	7.3µM
O=C(N/N=C\c1ccc([N+](=O)[O-])o1)c1cncc(Br)c1	21µM	i	?	?	?	16µM
CCCCCCCCN1C(=O)[C@H](CC(=O)NCc2cccc(C(F)(F)F)c2)C[C@@]2(C(=O)OC)CC(C)(C)CC=C12	?	nt	?	nt	23µM	?
CC(=O)c1ccc(NC(=O)CCn2cccn2)cc1	nt	i	i	i	i	nt
Cc1cc(C(=O)CSc2nncs2)c(C)n1-c1ccc2c(c1)OCO2	?	i	i	i	16.4µM	i
COc1ccc(-c2cc(C(F)(F)F)n3nc(C(=O)N4CCCCC4)cc3n2)cc1	i	i	i	i	?	i
